PubChem BioAssay (NCATS)
Results filed as inconclusive are left out. Calls of active or inactive are those of the source. Unless noted, the call rests on the fitted dose curve; in most records, active means well fitted curve in the direction sought with a large enough effect; inconclusive means small, poorly fitted or top-dose-only effect, or another doubt; inactive means no such curve, though single readings can be large; an effect the other way counts as inactive or inconclusive.

Legend:
[1] = AP1 Signaling Pathway (AID 357; active means well fitted curve in either direction with a large enough effect, not every such curve was filed as active;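 further: ME-180 reporter cells stimulated with EGF at its EC50 level; on the % scale 0 is the no-effect control and ±100 the full control effect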); conditions: ME-180 (cervical carcinoma) AP-1-bla reporter, EGF-induced, beta-lactamase ratio, 5 h; at 38 µM (top of the series)
Outline: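 A ratiometric CCF4 readout (405 nm excitation; 460 and 530 nm emission) quantified AP-1-driven beta-lactamase in ME-180 cells after 5 h with compound and EC50 EGF; AC50 values were derived for activators and inhibitors.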

[2] = target: Cytochrome P450 1A2 (Homo sapiens) (UniProt P05177); experiment: p450-cyp1a2 (AID 410; calls by dose curve; further: potency means the concentration at half of the fitted maximal effect)
Sequence of Cytochrome P450 1A2 (Homo sapiens) (P05177 whole entry, looked up): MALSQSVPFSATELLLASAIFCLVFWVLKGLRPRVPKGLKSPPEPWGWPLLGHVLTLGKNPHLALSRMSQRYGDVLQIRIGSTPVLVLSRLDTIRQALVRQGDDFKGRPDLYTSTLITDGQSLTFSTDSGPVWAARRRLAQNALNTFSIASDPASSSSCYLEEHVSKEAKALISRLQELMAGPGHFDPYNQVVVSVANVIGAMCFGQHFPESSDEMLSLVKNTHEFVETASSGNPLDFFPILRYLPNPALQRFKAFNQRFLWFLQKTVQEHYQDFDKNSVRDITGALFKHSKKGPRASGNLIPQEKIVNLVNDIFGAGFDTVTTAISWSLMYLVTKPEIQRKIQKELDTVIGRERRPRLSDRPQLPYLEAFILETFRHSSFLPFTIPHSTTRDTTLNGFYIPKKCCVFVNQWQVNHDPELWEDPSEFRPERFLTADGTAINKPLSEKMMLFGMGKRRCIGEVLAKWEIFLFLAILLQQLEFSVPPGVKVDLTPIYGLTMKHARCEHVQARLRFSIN
Outline: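 O-Demethylation of luciferin 6' methyl ether by human CYP1A2 is monitored as luciferase luminescence. Substrate sits at Km (100uM); enzyme is 20nM. Values are scaled to 57 uM furafylline as maximal inhibition.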

[3] = target: Glucocorticoid receptor (Homo sapiens) (UniProt P04150); experiment: GR-GFP Redistribution (AID 450;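 active means compounds whose dose series gives a full or clear partial fitted curve of increased nuclear translocation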; further: potency means the concentration at half of the fitted maximal effect); conditions: U2OS GR-GFP nuclear translocation, laser cytometry, 2 h
Sequence of Glucocorticoid receptor (Homo sapiens) (P04150 whole entry, looked up, the tested form may be a part): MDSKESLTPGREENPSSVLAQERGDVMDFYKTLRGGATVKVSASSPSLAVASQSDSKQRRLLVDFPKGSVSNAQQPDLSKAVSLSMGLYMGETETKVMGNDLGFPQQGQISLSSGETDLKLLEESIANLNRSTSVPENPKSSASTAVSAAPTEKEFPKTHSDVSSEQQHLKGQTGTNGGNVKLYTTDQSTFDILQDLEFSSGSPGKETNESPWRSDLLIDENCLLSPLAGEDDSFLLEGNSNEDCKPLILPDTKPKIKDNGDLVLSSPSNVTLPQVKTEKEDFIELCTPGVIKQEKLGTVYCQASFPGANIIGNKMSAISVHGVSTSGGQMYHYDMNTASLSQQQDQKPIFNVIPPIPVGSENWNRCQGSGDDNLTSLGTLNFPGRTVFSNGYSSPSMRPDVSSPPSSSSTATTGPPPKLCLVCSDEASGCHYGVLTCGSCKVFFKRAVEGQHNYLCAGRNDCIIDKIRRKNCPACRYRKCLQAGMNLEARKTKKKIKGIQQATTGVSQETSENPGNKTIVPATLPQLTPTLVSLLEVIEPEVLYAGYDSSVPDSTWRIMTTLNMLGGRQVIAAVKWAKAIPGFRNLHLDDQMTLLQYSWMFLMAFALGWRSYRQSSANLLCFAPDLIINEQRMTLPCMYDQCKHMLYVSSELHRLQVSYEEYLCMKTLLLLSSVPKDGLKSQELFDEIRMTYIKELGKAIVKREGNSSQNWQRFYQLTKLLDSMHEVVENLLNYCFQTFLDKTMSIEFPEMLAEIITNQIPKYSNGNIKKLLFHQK

[4] = target: Glucocorticoid receptor (Homo sapiens) (UniProt P04150); experiment: GR-EFC Redistribution (AID 451; calls by dose curve; further: potency means the concentration at half of the fitted maximal effect); conditions: CHO-K1 GR-EFC translocation, beta-gal luminescence, 2 h
Outline: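 CHO-K1 cells stably expressing nuclear-localized β-gal enzyme acceptor and GR fused C-terminally to the enzyme donor fragment; ligand-driven nuclear translocation restores β-gal by complementation. Compounds titrated up to 46 uM final, 2 h at 37 °C; luminescence read.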

[5] = target: Guanine nucleotide-binding protein G(i) subunit alpha-1 (Homo sapiens) (UniProt P63096); experiment: qHTS Assay for Inhibitors of RGS12 GoLoco Motif Activity (Green Fluorophore) (AID 879);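 further: 0% = labeled peptide with Gαi1 and full inhibition = labeled peptide alone without protein; negative values mean loss of peptide binding seen as reduced polarization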
Sequence of Guanine nucleotide-binding protein G(i) subunit alpha-1 (Homo sapiens) (P63096 whole entry, looked up): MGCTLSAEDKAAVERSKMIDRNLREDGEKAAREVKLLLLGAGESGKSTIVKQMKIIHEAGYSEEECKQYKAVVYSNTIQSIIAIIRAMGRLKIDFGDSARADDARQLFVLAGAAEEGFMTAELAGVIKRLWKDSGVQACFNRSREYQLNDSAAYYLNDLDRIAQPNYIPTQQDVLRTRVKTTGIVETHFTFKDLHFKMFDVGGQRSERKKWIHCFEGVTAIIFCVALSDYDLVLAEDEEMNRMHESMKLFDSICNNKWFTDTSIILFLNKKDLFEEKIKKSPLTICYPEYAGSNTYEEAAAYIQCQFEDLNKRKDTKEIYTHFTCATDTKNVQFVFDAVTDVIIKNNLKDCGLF
Outline: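 A drop in FITC polarization marked displacement of the FITC-tagged RGS12 GoLoco peptide (10 nM) from Gαi1 (50 nM). Compounds were incubated 10 min at room temperature in Tris pH 7.5 buffer containing 150 mM NaCl, 0.1 mM GDP and 0.05% NP40; unlabeled peptide titration served as control.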

[6] = target: Cytochrome P450 3A4 (Homo sapiens) (UniProt P08684); experiment: qHTS Assay for Activators of Cytochrome P450 3A4 (AID 885); further: nearly all actives have a fitted effect of over 65% in size
Sequence of Cytochrome P450 3A4 (Homo sapiens) (P08684 whole entry, looked up): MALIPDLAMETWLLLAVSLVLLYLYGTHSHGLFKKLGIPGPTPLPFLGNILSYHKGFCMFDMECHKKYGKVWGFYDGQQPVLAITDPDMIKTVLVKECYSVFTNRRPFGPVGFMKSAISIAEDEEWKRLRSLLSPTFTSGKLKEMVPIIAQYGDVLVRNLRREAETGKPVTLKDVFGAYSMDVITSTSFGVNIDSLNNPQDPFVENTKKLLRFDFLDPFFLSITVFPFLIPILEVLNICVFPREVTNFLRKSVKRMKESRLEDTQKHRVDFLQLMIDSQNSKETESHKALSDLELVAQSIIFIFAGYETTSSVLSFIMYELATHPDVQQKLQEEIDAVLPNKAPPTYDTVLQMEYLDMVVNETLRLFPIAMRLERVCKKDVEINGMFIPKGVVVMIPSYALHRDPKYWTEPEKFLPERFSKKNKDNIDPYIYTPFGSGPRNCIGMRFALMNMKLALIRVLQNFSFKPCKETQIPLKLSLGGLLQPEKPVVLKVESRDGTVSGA
Outline: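 Using 20nM recombinant human CYP3A4 in potassium phosphate (200mM), substrate Luciferin-PPXE at 25uM, luminescent luciferin detection followed a 60-min RT NADPH reaction; data scaled to 57 uM ketoconazole.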

[7] = target: Cytochrome P450 2C19 (Homo sapiens) (UniProt P33261); experiment: qHTS Assay for Inhibitors and Substrates of Cytochrome P450 2C19 (AID 899); further: on the % scale 0 is the no-effect control and ±100 the full control effect; nearly all actives have a fitted effect of over 60% in size
Sequence of Cytochrome P450 2C19 (Homo sapiens) (P33261 whole entry, looked up): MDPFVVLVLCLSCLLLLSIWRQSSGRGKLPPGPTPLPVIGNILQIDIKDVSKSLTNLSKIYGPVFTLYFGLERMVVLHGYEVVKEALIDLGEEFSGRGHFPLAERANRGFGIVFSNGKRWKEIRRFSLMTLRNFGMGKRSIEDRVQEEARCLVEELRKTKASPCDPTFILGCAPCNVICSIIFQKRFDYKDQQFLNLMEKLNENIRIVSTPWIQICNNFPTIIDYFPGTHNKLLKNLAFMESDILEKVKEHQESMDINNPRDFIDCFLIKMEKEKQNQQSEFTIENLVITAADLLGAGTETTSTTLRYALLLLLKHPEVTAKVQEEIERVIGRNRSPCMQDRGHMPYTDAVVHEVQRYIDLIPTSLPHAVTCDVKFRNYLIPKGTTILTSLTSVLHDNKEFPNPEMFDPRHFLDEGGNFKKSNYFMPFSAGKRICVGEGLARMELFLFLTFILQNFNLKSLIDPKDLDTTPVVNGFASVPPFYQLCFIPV
Outline: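 In 50mM KPO4, the reaction held 5nM enzyme and KM-level (10uM) Luciferin-H EGE; it ran 60 min at 37C after NADPH regeneration and a 10 min compound preincubation. Luminescence values were scaled to 57uM ketoconazole as complete inhibition.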

[8] = target: Muscarinic acetylcholine receptor M1 (Rattus norvegicus) (UniProt P08482); experiment: qHTS Assay for Antagonists of Acetylcholine Muscarinic M1 Receptor: Kinetic Measurement of Intracellular Calcium Response (AID 943);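 further: Fluo-4 calcium signal as peak divided by basal fluorescence over 4 min; nearly all actives have a fitted effect of over 75% in size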
Sequence of Muscarinic acetylcholine receptor M1 (Rattus norvegicus) (P08482 whole entry, looked up): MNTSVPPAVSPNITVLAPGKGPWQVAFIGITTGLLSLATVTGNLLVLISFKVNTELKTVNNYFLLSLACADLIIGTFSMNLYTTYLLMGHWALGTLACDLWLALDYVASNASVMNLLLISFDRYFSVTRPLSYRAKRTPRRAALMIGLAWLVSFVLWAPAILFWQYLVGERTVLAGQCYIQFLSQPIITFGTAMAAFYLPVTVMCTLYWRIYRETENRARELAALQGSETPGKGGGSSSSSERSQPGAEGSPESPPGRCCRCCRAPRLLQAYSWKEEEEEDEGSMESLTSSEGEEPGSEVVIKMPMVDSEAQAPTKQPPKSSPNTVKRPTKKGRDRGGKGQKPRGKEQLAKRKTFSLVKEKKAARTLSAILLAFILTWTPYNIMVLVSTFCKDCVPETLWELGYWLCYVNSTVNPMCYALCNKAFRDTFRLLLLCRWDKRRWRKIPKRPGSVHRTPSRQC
Outline: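 Antagonism is measured as inhibition of the carbachol-evoked calcium rise in CHO cells transfected with rat M1. Cells are dye-loaded, exposed to compound for 10 min, then stimulated with 100 nM carbachol (EC80).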

[9] = target: Pyruvate kinase (Leishmania mexicana) (UniProt Q27686); experiment: qHTS Validation Assay for Inhibitors of Leishmania Mexicana Pyruvate Kinase (AID 945);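 further: 0% = DMSO only neutral control wells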
Sequence of Pyruvate kinase (Leishmania mexicana) (Q27686 2-499 E452W): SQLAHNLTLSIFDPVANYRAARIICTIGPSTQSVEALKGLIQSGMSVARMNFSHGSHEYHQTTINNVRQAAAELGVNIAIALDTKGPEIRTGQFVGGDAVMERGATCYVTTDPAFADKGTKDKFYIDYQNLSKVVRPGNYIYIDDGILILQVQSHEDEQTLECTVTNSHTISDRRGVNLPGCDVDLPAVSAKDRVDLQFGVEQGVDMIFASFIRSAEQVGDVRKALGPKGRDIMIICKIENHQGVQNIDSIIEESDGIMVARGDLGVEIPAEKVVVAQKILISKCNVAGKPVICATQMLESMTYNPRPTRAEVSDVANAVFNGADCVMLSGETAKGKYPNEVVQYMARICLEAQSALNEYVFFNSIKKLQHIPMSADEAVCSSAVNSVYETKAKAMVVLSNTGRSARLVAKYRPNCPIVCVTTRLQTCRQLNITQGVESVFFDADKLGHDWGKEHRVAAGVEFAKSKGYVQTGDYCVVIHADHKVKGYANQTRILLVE
Outline: (§1)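 Pyruvate kinase activity of E451W LmPYK (0.2 nM) was followed as ATP output after 1 h at room temperature with 0.5 mM PEP and 0.1 mM ADP, detected by PKLight luminescence.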

[10] = target: Pyruvate kinase PKM (Homo sapiens) (UniProt P14618); experiment: qHTS Assay for Activators of Human Muscle Pyruvate Kinase (AID 954; active means well fitted curve in the direction sought with a large enough effect, not every such curve was filed as active;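 further: 0% = uninhibited enzyme and -100% = no enzyme or full thiadiazolimine inhibition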)
Sequence of Pyruvate kinase PKM (Homo sapiens) (P14618 whole entry, looked up): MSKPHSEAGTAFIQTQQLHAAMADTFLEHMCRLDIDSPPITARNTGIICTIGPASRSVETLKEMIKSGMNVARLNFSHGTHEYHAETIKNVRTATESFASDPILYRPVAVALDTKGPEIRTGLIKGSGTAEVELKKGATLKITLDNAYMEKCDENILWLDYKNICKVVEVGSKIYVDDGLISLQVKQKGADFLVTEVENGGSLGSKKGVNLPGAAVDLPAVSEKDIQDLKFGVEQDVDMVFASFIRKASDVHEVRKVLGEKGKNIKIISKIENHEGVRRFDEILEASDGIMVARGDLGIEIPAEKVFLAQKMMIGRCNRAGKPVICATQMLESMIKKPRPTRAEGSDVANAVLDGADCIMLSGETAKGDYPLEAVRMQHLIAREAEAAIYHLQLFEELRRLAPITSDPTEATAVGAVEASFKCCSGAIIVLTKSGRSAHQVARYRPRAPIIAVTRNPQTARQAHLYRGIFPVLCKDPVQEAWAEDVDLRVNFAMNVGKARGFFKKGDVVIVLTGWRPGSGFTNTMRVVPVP
Outline: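 Screening used highly purified human pyruvate kinase M2 under submaximal activity, with PEP at its Km and ADP below Km. After an hour at room temperature, ATP was read by luciferase luminescence.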

[11] = target: Pyruvate kinase (Leishmania mexicana) (UniProt Q27686); experiment: qHTS Validation Assay for Activators of Leishmania Mexicana Pyruvate Kinase (AID 959)
Outline: as §1

[12] = target: Alpha-galactosidase A (Homo sapiens) (UniProt P06280); experiment: Counterscreen for Glucocerebrosidase Inhibitors: qHTS Assay for Human alpha-Galactosidase at pH 4.5 (AID 992); further: 0% is about no effect
Sequence of Alpha-galactosidase A (Homo sapiens) (P06280 whole entry, looked up): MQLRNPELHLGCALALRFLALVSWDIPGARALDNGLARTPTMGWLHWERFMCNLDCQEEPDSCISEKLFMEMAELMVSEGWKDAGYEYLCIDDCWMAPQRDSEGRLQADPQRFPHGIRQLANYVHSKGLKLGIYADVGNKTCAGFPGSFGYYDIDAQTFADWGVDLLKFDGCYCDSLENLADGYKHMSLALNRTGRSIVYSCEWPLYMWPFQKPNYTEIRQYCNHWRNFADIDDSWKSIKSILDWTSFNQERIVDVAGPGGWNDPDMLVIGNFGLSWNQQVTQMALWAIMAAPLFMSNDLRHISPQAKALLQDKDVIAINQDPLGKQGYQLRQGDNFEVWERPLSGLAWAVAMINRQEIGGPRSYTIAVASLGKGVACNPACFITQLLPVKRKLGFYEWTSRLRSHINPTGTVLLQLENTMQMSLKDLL
Outline: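 Each compound is preincubated briefly with 2 nM enzyme before substrate addition (80 uM); plates then sit 20 min at ambient temperature, are quenched with 1M NaOH/1M glycine, and read fluorometrically.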

[13] = target: alpha-glucosidase (Oryza sativa, rice) (UniProt Q653V4); experiment: Counterscreen for Glucocerebrosidase Inhibitors: qHTS Assay for Rice alpha-Glucosidase at pH 5.0 (AID 997);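 further: 0% = full activity with enzyme and -100% = basal without enzyme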
Outline: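 Endpoint fluorogenic assay at pH 5.0: compounds (0.7 nM to 77 uM) titrated against 4 nM rice enzyme and 400 uM 4-MU-alpha-glucoside for 20 min at room temperature; NaOH/glycine stop, read ex 365/em 440 nm, Hill-fitted AC50.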

[14] = qHTS Assay for Lipid Storage Modulators (AID 1519; calls by dose curve; on activity change, negative = inhibition: on the % scale 0 is the no-effect control and ±100 the full control effect); conditions: Drosophila S3 cells, BODIPY lipid droplet/cell ratio, laser cytometry, cells loaded with oleic acid
Outline: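 Cells seeded at 5,000 per well were treated with compounds over a concentration series and loaded with oleic acid (400 uM, as added). Lipid droplet fluorescence (488 nm excitation, 500-530 nm channel) was read by laser-scanning cytometry and normalized to 20 uM Triacsin C.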

[15] = target: DNA repair nuclease/redox regulator APEX1 (Homo sapiens) (UniProt P27695); experiment: qHTS Validation Assay for Inhibitors of the Human Apurinic/apyrimidinic Endonuclease 1 (APE1) (AID 1705; further: potency means the concentration at half of the fitted maximal effect)
Sequence of DNA repair nuclease/redox regulator APEX1 (Homo sapiens) (P27695 whole entry, looked up): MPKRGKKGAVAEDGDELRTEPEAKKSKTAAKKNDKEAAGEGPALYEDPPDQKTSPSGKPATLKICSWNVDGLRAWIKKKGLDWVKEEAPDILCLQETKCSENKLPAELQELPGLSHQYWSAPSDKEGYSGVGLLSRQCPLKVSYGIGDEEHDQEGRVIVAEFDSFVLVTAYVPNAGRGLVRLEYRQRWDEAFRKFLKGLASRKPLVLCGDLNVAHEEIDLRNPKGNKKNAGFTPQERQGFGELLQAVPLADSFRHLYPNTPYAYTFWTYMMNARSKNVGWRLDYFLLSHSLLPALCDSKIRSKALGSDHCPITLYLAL
Outline: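 Endonuclease activity of human APE1 is followed as dequenching when the enzyme incises a tetrahydrofuran abasic site in a short duplex labelled 5'-TAMRA/3'-BHQ-2 (50 nM final), after 15 min enzyme–compound preincubation at room temperature.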

[16] = Counterscreen for APE1 Inhibitors: Fluorescent Dye Displacement Validation Assay (AID 1707); further: potency means the concentration at half of the fitted maximal effect
Outline: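 Loss of Thiazole Orange fluorescence marks promiscuous DNA binders. The dye (250 nM) is mixed with 50 nM abasic-site dsDNA in pH7.5 Tris buffer containing MgCl2, then compounds are added and emission is read once.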

[17] = target: Endonuclease 4 (Escherichia coli (strain K12)) (UniProt P0A6C1); experiment: Counterscreen for APE1 Inhibitors: qHTS Validation Assay for Inhibitors of Endonuclease IV (AID 1708); further: potency means the concentration at half of the fitted maximal effect
Outline: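 Enzyme (2 nM) + compound, 15 min RT; add 50 nM TAMRA/BHQ-2 THF-site dsDNA; kinetic read ex525/em598, 3 reads/60 s; activity = read 3 − read 1. Buffer Tris pH 7.5, 50 mM NaCl, 2 mM MgCl2, DTT, Tween-20.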

[18] = qHTS for differential inhibitors of proliferation of Plasmodium falciparum line 7G8 (AID 1815);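 further: parasite growth measured after three days of incubation; plate controls were vehicle wells for no effect and reference inhibitor wells for full effect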
[19] = qHTS for differential inhibitors of proliferation of Plasmodium falciparum line 3D7 (AID 1876);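 further: parasite growth measured after three days of culture; 0% = vehicle wells and -100% = reference inhibitor wells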

Nc1c(S(=O)(=O)O)cc(Nc2ccc(Nc3nc(Cl)nc(Nc4ccc(S(=O)(=O)O)cc4)n3)c(S(=O)(=O)O)c2)c2c1C(=O)c1ccccc1C2=O
active: Potency [2] 15.8 µM | Potency [11] 0.631 µM | Potency [15] 0.251 µM | Potency [16] 8.91 µM | Potency [17] 3.98 µM
inactive: activity change, negative = inhibition [1] -21.1% | Potency [3] > 46 µM | Potency [4] > 46 µM | outcome [5] | Potency [6] | Potency [7] | Potency [8] | Potency [9] | outcome [10] | outcome [12] | outcome [13] | activity change, negative = inhibition ([14]; at 57.5 µM (top of the series)) -0.911% | Potency [18] | Potency [19]
-16.5%: max response ([14]; measured here: lipid channel max response)
-15%: max response ([14]; measured here: cell count channel max response)
